Measured values: PubChem BioAssay (NCATS)
Results filed as inconclusive are left out. Entries that show only a call come without a potency. Activity calls are given as the source filed them. Unless noted, calls come from the whole dose curve; as a rule, active = well fitted curve in the direction sought with a large enough effect; inconclusive = small, poorly fitted or top-dose-only effect, or another doubt; inactive = no such curve, though single readings can be large; an effect the other way counts as inactive or inconclusive. Residues, ends and D or L forms follow the SMILES beside them. *: point of attachment. Cbz = O=C(OCc1ccccc1)*

Legend:
[1] = qHTS for differential inhibitors of proliferation of Plasmodium falciparum line D10 (AID 1877);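 note: parasites grown with compound for 72 h before DNA staining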; note: potency is the fitted concentration of half-maximal effect
[2] = qHTS for differential inhibitors of proliferation of Plasmodium falciparum line Dd2 (AID 1882); conditions: Potency: Plasmodium falciparum Dd2 proliferation inhibition; note: nearly all actives have a fitted effect of over 65% in size; note: potency is the fitted concentration of half-maximal effect
Outline: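 Dd2-infected erythrocytes (0.3% parasitemia, 2.5% hematocrit final) incubated with compound 72 h at 37 C, 5% CO2; lysed with saponin/Triton buffer containing SYBR Green I, incubated overnight in the dark, then read by fluorescence (485/535 nm). Normalized to 0.29 uM artemisinin and DMSO.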

[3] = qHTS for differential inhibitors of proliferation of Plasmodium falciparum line W2 (AID 1883); conditions: Potency: Plasmodium falciparum W2 proliferation inhibition;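 note: parasites grown with compound for 72 h before lysis and staining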; note: potency is the fitted concentration of half-maximal effect
[4] = qHTS for differential inhibitors of proliferation of Plasmodium falciparum line HB3 (AID 1886); conditions: Potency: Plasmodium falciparum HB3 proliferation inhibition;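 note: parasites grown with compound for 72 h before SYBR Green readout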; note: potency is the fitted concentration of half-maximal effect
[5] = target: ATP-dependent DNA helicase Q1 (Homo sapiens) (UniProt P46063); assay: qHTS Validation Assay for Inhibitors of RecQ-Like Dna Helicase 1 (RECQ1) (AID 2353)
Outline: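 50 nM RECQ1T1 preincubated 15 min with compound in Tris pH 8.0 buffer with MgCl2, DTT, Tween-20 and 2.5 ug/ml poly(dI-dC); started with 200 nM TAMRA/BHQ-2 forked duplex and 2 mM ATP. Unwinding read as fluorescence (525/598 nm), two reads 2 h apart.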

[6] = Cytometric Cell-Based qHTS for Inhibitors of the mTORC1 Signaling Pathway in MEF (Tsc2-/-, p53-/-) Cells (AID 2660);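 note: percent of cells above a phospho-rpS6 to PI ratio cutoff in each well; series mostly up to about 38 µM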
Outline: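 Readout: Alexa-488 phospho-rpS6 (Ser235/236) intensity divided by PI intensity, thresholded against 7.5 nM rapamycin wells and reported as % positive cells. PI cell count served as the viability measure. Compound exposure was 24 hrs at 37 degree Celsius.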

[7] = High Content Imaging Cell-Based qHTS for Inhibitors of the mTORC1 Signaling Pathway in MEF (Tsc2-/-, p53-/-) Cells (AID 2666);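 note: percent of cells scored positive for phospho-rpS6 Ser235/236 immunostaining by imaging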
Outline: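 Phospho-rpS6 (Ser235/236) immunofluorescence, normalized and scored as % positive cells using rapamycin and DMSO controls, was read in empty-vector Tsc2-/-, p53-/- MEFs after 24 h compound exposure at 37 C; propidium iodide counted cells.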

[8] = High Content Imaging Cell-Based qHTS for Inhibitors of the mTORC1 Signaling Pathway in MEF Cells (AID 2667);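 note: Tsc2-/- p53-/- MEFs stably re-expressing wild-type Tsc2 exposed 24 h; series mostly up to about 38 µM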
Outline: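 WT MEFs (Tsc2-/-, p53-/- re-expressing Tsc2), in DMEM + 10% FBS, were treated with compound for 24 h at 37 C. Cells were then fixed and stained for phospho-rpS6 Ser235/236 with propidium iodide as cell count. Values are % positive cells, with thresholds set against rapamycin-treated cells.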

[9] = Cytometry Cell-Based qHTS for Inhibitors of the mTORC1 Signaling Pathway in MEF cells (AID 2668);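 note: Tsc2-/- p53-/- mouse embryonic fibroblasts stably re-expressing wild-type Tsc2; percent cells positive for phospho-rpS6 Ser235/236 relative to propidium iodide stain; series mostly up to about 38 µM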
Outline: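 Pathway inhibition in WT Tsc2-rescued Tsc2-/-, p53-/- MEFs is measured as the Alexa-488 phospho-rpS6 to propidium iodide intensity ratio after 24 hrs of compound at 37 degree Celsius. PI-stained cell number gives viability.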

[10] = Validation screen for small molecules that induce DNA re-replication in MCF 10A normal breast cells (AID 463097); note: nearly all actives have a fitted effect of over 60% in size
Outline: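 DNA re-replication was detected as a rise in nuclei with elevated Hoechst fluorescence after a 48 hr compound exposure of MCF 10A cells at 37 C.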

[11] = target: Ubiquitin carboxyl-terminal hydrolase 2 (Homo sapiens) (UniProt O75604); assay: qHTS Validation Assay for Inhibitors of Ubiquitin-specific Protease USP2a Using CHOP2 as the Reporter (AID 463106)
Outline: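 USP2 core (10 nM final) was preincubated with compound 30 min at RT in pH 8.0 Tris/CaCl2/beta-ME/CHAPS buffer. Ub-CHOP2 and reporter substrate (25 nM final each) were then added, with fluorescence (Ex 485/Em 531) read after 60 min. Data were normalized to NEM full inhibition and fitted to concentration-response curves.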

[12] = target: DNA polymerase III PolC-type (Bacillus subtilis (strain 168)) (UniProt P13267); assay: qHTS Validation Assay for the Inhibitors of DNA Replication in Gram-Positive Bacteria (AID 485295);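 note: reconstituted holoenzyme with PolC plus beta clamp SSB and primase; PicoGreen fluorescence of double-stranded DNA made on primed circular M13 template; series mostly up to about 57 µM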
Outline: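 Primed replication of single-stranded M13Gori by a four-protein B. subtilis holoenzyme is measured at room temperature. Double-stranded product is quantified by PicoGreen fluorescence after an EDTA stop; inhibition is scaled between DMSO and EDTA controls.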

[13] = target: Tumor susceptibility gene 101 protein (Homo sapiens) (UniProt Q99816); assay: qHTS Validation Assay for Iinhibitors of HIV-1 Budding by Blocking the Interaction of PTAP/TSG101 (AID 485342; calls by dose curve)
Outline: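 Fluorescence anisotropy measured PTAP-Tsg101 interaction. Final concentrations were 10 uM protein domain and 50 nM labeled peptide, equilibrated 20 min at room temperature.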

[14] = qHTS Validation Assay to Find Inhibitors of Chronic Active B-Cell Receptor Signaling (AID 485345; active = well fitted curve in the direction sought with a large enough effect in the main read-out, with a control signal flat, not every such curve was filed as active)
Outline: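 TMD8 ABC-DLBCL cells stably carrying doxycycline-inducible IkappaBalpha–green luciferase fusion plus unfused red luciferase; compounds 46 uM to 3 nM, 4 h at 37C with doxycycline. Corrected green/red luminescence ratio normalized to 10 uM MG-132 and basal cell wells; curves fitted.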

[15] = target: Ferritin light chain (Equus caballus) (UniProt P02791); assay: qHTS Validation Assay for Identification of Novel General Anesthetics (AID 2323); note: series mostly up to about 77 µM
Outline: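 Apoferritin from horse spleen (10 uM) was mixed with 1-aminoanthracene at 50% saturation in PBS, then compounds were added. After 10 min at room temperature, fluorescence was read (ex 380 nm, em 535 nm) and normalized to free-probe and complex controls.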

[16] = target: RecQ-like DNA helicase BLM (Homo sapiens) (UniProt P54132); assay: qHTS Validation Assay for Inhibitors of Bloom's syndrome helicase (BLM) (AID 2364)
Outline: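 50 nM BLM preincubated 15 min at room temperature with compound in pH 8.0 Tris buffer containing 2.5 ug/ml poly(dI-dC); started with 200 nM TAMRA/BHQ-2 forked duplex and 2 mM ATP (final). Unwinding read as TAMRA fluorescence increase, two reads 2 h apart.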

Chain of RecQ-like DNA helicase BLM (Homo sapiens) (P54132 whole entry, looked up): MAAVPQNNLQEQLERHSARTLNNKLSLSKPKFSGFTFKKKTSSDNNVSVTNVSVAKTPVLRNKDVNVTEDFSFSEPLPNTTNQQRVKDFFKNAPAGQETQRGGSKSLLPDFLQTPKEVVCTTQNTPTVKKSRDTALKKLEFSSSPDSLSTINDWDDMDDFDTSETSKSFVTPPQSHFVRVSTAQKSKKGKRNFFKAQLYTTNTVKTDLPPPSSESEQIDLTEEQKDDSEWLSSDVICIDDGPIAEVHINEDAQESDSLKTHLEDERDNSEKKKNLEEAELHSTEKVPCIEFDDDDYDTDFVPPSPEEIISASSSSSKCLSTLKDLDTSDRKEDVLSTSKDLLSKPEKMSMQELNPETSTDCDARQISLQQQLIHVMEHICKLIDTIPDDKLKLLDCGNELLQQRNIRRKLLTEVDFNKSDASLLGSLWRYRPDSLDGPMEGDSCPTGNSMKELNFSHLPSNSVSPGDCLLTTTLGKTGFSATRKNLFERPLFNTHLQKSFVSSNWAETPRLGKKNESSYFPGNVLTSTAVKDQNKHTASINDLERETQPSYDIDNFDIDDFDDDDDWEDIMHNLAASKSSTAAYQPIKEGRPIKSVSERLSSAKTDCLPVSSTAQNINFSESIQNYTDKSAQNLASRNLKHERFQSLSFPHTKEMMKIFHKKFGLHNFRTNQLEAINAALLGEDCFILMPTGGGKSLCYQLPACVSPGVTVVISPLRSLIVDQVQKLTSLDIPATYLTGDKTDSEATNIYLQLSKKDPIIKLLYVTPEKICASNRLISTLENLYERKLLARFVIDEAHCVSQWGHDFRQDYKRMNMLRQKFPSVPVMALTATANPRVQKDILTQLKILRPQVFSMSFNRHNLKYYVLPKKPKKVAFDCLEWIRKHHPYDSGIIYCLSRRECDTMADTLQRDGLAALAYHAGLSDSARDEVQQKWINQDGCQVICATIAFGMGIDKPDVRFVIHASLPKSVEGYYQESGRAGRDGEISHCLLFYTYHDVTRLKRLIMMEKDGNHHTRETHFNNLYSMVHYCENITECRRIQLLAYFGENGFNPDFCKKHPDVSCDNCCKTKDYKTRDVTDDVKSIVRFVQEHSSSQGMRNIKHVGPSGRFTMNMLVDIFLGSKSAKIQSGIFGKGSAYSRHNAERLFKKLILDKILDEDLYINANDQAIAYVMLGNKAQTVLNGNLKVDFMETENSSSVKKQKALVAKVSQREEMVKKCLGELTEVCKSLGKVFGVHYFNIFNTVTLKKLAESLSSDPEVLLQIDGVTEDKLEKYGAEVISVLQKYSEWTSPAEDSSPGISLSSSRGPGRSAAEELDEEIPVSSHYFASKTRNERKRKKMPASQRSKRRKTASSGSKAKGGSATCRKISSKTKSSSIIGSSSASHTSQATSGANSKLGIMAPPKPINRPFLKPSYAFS
Chain of DNA polymerase III PolC-type (Bacillus subtilis (strain 168)) (P13267 whole entry, looked up): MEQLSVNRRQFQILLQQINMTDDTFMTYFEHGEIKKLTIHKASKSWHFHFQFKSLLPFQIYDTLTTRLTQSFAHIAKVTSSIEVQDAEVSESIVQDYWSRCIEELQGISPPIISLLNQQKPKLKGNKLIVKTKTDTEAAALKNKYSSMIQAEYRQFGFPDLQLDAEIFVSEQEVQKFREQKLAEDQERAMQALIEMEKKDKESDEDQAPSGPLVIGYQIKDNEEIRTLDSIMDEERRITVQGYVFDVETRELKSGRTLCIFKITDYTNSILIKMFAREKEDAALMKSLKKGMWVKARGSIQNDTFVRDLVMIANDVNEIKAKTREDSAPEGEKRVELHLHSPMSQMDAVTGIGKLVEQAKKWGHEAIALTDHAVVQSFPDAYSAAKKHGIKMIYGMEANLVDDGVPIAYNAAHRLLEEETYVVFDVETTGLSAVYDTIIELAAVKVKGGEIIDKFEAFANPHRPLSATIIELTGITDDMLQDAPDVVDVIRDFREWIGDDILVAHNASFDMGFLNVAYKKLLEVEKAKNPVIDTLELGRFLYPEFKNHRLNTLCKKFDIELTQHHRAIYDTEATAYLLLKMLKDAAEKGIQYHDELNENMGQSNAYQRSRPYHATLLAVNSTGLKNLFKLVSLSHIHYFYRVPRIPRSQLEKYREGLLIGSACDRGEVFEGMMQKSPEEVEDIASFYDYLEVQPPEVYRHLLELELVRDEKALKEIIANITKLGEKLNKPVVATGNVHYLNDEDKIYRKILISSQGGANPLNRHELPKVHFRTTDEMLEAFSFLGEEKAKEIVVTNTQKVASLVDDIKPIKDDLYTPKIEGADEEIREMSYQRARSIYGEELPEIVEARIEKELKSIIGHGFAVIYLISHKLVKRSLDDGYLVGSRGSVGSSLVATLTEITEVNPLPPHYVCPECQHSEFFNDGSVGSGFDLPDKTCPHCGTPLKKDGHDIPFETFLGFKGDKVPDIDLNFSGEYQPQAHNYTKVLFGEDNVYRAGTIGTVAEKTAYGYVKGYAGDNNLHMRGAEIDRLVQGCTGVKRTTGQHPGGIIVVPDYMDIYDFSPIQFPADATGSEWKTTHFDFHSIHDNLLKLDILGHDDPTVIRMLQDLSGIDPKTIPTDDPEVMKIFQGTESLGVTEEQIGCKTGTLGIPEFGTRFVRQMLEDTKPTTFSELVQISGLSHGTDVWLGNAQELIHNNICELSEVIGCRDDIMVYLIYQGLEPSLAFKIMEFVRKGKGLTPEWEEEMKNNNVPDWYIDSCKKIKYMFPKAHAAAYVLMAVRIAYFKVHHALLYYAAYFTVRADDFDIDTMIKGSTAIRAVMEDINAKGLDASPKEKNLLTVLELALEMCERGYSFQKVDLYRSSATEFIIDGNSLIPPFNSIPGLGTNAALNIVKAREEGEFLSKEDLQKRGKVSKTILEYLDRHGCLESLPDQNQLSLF
Chain of ATP-dependent DNA helicase Q1 (Homo sapiens) (P46063 whole entry, looked up): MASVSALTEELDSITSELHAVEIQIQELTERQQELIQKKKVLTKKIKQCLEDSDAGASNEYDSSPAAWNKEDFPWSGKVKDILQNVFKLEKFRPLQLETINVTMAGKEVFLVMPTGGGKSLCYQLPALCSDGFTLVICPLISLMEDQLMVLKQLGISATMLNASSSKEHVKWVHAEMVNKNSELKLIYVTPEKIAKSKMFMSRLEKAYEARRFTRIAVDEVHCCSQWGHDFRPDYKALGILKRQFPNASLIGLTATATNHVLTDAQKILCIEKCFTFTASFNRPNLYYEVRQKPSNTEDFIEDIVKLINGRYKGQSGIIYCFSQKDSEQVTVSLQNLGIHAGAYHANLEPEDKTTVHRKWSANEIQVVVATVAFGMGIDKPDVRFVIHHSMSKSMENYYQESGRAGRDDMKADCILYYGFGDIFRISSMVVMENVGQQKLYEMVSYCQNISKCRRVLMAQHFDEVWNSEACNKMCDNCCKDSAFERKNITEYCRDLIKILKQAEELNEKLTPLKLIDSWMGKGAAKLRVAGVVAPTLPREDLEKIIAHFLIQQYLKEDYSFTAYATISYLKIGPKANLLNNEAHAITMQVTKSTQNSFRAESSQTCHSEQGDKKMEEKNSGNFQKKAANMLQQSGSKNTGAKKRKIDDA
Chain of Ubiquitin carboxyl-terminal hydrolase 2 (Homo sapiens) (O75604 whole entry, looked up): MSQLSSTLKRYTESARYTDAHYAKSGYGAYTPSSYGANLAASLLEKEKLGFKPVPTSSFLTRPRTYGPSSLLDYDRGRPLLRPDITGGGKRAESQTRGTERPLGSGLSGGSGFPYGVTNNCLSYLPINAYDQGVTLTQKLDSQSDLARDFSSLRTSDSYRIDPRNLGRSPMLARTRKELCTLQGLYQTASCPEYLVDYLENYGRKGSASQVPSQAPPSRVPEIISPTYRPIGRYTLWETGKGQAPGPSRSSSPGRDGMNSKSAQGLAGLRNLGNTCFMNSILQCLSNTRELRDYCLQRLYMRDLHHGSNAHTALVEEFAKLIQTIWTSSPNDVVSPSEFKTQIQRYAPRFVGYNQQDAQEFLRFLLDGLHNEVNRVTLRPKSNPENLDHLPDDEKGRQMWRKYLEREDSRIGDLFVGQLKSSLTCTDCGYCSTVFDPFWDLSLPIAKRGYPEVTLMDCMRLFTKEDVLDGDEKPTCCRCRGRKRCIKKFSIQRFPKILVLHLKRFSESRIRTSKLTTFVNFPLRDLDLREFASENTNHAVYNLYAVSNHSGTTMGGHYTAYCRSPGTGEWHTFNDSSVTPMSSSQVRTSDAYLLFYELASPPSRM
Chain of Ferritin light chain (Equus caballus) (P02791 2-175 limits assumed): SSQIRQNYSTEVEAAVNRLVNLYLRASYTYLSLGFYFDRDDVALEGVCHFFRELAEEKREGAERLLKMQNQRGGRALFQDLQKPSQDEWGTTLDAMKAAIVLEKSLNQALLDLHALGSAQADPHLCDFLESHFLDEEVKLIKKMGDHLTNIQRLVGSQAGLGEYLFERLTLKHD
Chain of Tumor susceptibility gene 101 protein (Homo sapiens) (Q99816 whole entry, looked up, the tested form may be a part): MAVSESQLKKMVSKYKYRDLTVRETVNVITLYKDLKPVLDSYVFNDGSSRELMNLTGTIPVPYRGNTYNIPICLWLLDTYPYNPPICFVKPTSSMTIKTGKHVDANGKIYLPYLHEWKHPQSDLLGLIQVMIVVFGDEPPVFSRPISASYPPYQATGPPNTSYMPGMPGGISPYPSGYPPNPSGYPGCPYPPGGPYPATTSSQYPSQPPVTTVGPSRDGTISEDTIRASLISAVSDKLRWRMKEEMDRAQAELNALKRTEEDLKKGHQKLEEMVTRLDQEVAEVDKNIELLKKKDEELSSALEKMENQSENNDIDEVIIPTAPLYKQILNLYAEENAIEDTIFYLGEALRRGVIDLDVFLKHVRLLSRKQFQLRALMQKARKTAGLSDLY

Row | SMILES | Potency [1] | Potency [2] | Potency [3] | Potency [4] | Potency [5] | outcome [6] | Potency [7] | Potency [8] | Potency [9] | Potency [10] | Potency [11] | Potency [12] | outcome [13] | outcome [14] | Potency [15] | Potency [16]
1 | NC(=O)c1ccccc1 | inactive | inactive | inactive | inactive | inactive | inactive | inactive | inactive | inactive | inactive | inactive | inactive | inactive | inactive | – | –
2 | COc1ccc(CCN(C)CCc2ccc(OC)c(OC)c2)cc1OC | inactive | inactive | 14.1 µM (active) | inactive | inactive | inactive | inactive | inactive | inactive | inactive | – | inactive | inactive | – | inactive | –
3 | CN1C2CCC1CC(OC(c1ccccc1)c1ccccc1)C2 (configuration not stated) | 7.08 µM (active) | 4.47 µM (active) | 1.41 µM (active) | 6.31 µM (active) | inactive | inactive | inactive | inactive | inactive | inactive | inactive | inactive | inactive | inactive | – | inactive
4 | COC(=O)C(N)Cc1ccc(Cl)cc1 (configuration not stated) | inactive | inactive | inactive | inactive | inactive | inactive | inactive | inactive | – | inactive | – | inactive | inactive | inactive | – | inactive
5 | O[Si](CCCN1CCCCC1)(c1ccc(F)cc1)C1CCCCC1 (configuration not stated) | 0.0282 µM (active) | 0.141 µM (active) | 0.0631 µM (active) | 0.0708 µM (active) | inactive | inactive | inactive | – | – | inactive | inactive | inactive | inactive | – | – | –
6 | CCCCCCN(CCCCCC)C(=O)Cc1c(-c2ccc(F)cc2)[nH]c2ccccc12 | 12.6 µM (active) | 10 µM (active) | 3.55 µM (active) | 7.08 µM (active) | inactive | inactive | inactive | inactive | – | inactive | inactive | inactive | inactive | inactive | – | –
7 | CC(C)[C@H](NC(=O)OCc1ccccc1)C(=O)N[C@H](C=O)Cc1ccccc1 (Cbz-Val-Phe-aldehyde) | 8.91 µM (active) | 4.47 µM (active) | 2.82 µM (active) | 5.01 µM (active) | inactive | inactive | inactive | inactive | inactive | – | inactive | inactive | inactive | inactive | inactive | –
8 | NC(=O)CC[C@H](N)C(=O)O | inactive | inactive | inactive | inactive | inactive | inactive | inactive | inactive | inactive | inactive | inactive | inactive | inactive | inactive | inactive | –
9 | CC(=O)/C(C)=N/O | inactive | inactive | inactive | inactive | inactive | inactive | inactive | inactive | inactive | inactive | inactive | inactive | inactive | inactive | inactive | –
10 | CCOC(=O)C12CC1/C(=N/O)c1ccccc1O2 (configuration not stated) | inactive | inactive | inactive | inactive | inactive | inactive | inactive | inactive | inactive | inactive | – | inactive | – | inactive | inactive | –
11 | COc1ccccc1N1CCN(CCCCNC(=O)c2ccc3ccccc3c2)CC1 | 10 µM (active) | 10 µM (active) | 2.51 µM (active) | 5.01 µM (active) | inactive | inactive | inactive | – | – | inactive | inactive | inactive | inactive | – | – | inactive
12 | N#CC(C#N)=C(N)/C(C#N)=C/c1ccc(O)cc1 | inactive | inactive | inactive | – | inactive | inactive | inactive | inactive | inactive | inactive | inactive | inactive | inactive | inactive | inactive | –
